About 79,000 compounds went through this panel and 15% of them were active in at least one assay; those are over-represented in the sample as a whole. A number with no mark means an inactive call. No stated cut-off is given here; in the data, active means growth inhibition above about 70%; inactive means the rest.
Assay: NCI Yeast Anticancer Drug Screen. Data for the rad50 strain (AID 155);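 further: 0% = growth of vehicle-only cultures of the same strain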
Conditions: S. cerevisiae rad50 strain growth inhibition, active compounds read high; at 50.0 µM unless noted
In short: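 Yeast carrying a defined DNA repair defect were exposed to test compounds, and growth was compared with vehicle-treated controls to give percent inhibition.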

SMILES | growth inhibition [%]
O=c1[nH]c2[nH]c(=S)[nH]c(=O)c2[nH]1 | 6.3
CC(C)N(C(=O)c1ccccc1O)C(C)C | 2.95
[N-]=[N+]=NC1(N=[N+]=[N-])C(=O)Nc2ccccc2C1=O (stereo not drawn) | 15.5
COc1ccc(N2CC[N+](c3ccc(N(C)C)cc3)=C2C2=[N+](c3ccc(N(C)C)cc3)CCN2c2ccc(OC)cc2)cc1 | 0.3
O=c1oc(-c2ccccc2CCl)nc2ccccc12 | 0.95
COC1OC(COC(=O)NCCCCC(=O)C(F)(F)F)C(O)C(O)C1O (stereo not drawn) | 3.6
NC(CSCCB(O)O)C(=O)O (stereo not drawn) | -11.7
Cc1ccc(C(=O)O)c(/C=C2\Cc3cc(C)cc(C)c3C2=O)c1 | 21.1
CC(CCO)CCCO (stereo not drawn) | -22.1
Cc1ccc2sccc(=O)c2c1 | 1.05
[O-][N+](=Nc1ccc2c(c1)Cc1ccccc1-2)c1ccc2c(c1)Cc1ccccc1-2 | 25.7
FC(F)(F)c1ccc2ccc3ccc(Cl)cc3c2c1 | -7.5
O=C(NO)c1ccccc1 | 17.1
COC(=O)c1cc(C)n(C)c(=O)c1CN | -6.4
Cc1nc(-c2ccc(N=Cc3ccc(N4CCC5(CCCCC5)CC4)cc3)cc2)cs1 | 25
Cc1ccc(S(=O)(=O)NC(CCC(=O)N2CCOCC2)C(=O)O)cc1 (stereo not drawn) | -18.1
O=C(Oc1ccc(Cl)cc1)c1ccc([N+](=O)[O-])cc1 | 12.2
O=[N+]([O-])c1ccc(N(CCO)CCO)cc1 | 1.05

From PubChem BioAssay (NCI)
